Bioassay records: PubChem BioAssay, National Center for Advancing Translational Sciences (NCATS)
Shown are actives, neighbours in structure and some others; about 10% of the full set was active somewhere.
NIH3T3 tox – kills NIH 3T3 cells; Potency, µM (top dose mostly 96.7 µM), most hits filed as inhibitors; 94,000 tested, 4.3% active; NIH 3T3 viability, CellTiter-Glo ATP luminescence, 48-72 h; AID 1345082; note: nearly all actives have a fitted effect of over 55% in size
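Cytotoxicity is measured as loss of cellular ATP: NIH 3T3 cells (400/well) are exposed to compound for 48 or 72 hr at 37 °C, then CellTiter-Glo luminescence is imaged after 10 min at room temperature.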
HEK cytotox – cytotoxic compounds in HEK 293 cells. HEK 293 viability, ATP luminescence (CellTiter-Glo), 48-72 h. Potency, µM (highest dose often 115 µM), hits mostly inhibitors. 94,000 tested, 6.6% active; note: nearly all actives have a fitted effect of over 60% in size
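qHTS cytotoxicity; HEK 293, 250 cells/well; compound pinned; 48 or 72 hr, 37 degree Celsius, 5% CO2, 95% humidity; CellTiter-Glo, 10 min RT; luminescence (ATP).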
Luciferase inh – inhibitors of firefly (Photinus pyralis) luciferase; Potency, µM (series often up to 115 µM), hits mostly inhibitors; 76,000 tested, 2.5% active; P08659; purified P. pyralis luciferase, luminescence, biochemical; note: nearly all actives have a fitted effect of over 65% in size
Target sequence (P08659 whole entry, looked up): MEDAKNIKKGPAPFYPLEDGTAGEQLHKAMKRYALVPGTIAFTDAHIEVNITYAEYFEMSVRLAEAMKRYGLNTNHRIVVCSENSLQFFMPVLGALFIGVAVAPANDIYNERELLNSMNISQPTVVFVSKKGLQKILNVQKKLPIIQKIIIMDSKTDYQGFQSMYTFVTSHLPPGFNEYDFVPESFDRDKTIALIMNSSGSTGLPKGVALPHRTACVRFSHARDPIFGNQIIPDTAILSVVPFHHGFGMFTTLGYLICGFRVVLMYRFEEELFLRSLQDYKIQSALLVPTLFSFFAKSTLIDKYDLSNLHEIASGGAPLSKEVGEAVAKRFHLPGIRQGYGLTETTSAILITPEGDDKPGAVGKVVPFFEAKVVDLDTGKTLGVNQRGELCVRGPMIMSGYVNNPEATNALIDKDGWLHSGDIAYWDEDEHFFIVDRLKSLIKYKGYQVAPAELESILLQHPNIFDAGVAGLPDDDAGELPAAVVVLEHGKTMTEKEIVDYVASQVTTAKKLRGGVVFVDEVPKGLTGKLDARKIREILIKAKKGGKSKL
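Luminescence read by CCD imaging after purified firefly luciferase (10nM final) was added to substrate buffer holding 10uM D-luciferin and 10uM ATP, pH 7.5, pre-dosed with compound.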
hNpr1 antagonist – blocks ANP-stimulated signaling of human Npr1 receptor; P16066; HEK293 hNpr1 GloSensor cGMP, ANP-stimulated luminescence; Potency, µM (doses to about 46.3 µM), most hits filed as inhibitors; 76,000 tested, 1.6% active; AID 1347048; calls by dose curve; note: nearly all actives have a fitted effect of over 60% in size
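Compound pre-incubated 30 min at room temperature on GloSensor-loaded HEK293 cells stably carrying hNpr1 and the pGS-40F cGMP biosensor. Stimulation uses hNppA at 0.1 nM final; luminescence is taken at baseline and 20 min post-agonist.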
GPT2 inhibitor – blocks human glutamate pyruvate transaminase 2. Q8TD30. Recombinant GPT2, coupled pyruvate oxidase/HRP Amplex Red fluorescence. Potency, µM (series often up to 57.7 µM), most hits filed as inhibitors. 100,000 tested, 0.25% active; note: nearly all actives have a fitted effect of over 60% in size
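Fluorescence read-out: pyruvate from GPT2 turnover coupled to pyruvate oxidase, HRP and Amplex Red (0.2mM ThPP, 0.2U/mL PO and HRP, 50uM Amplex final). Substrates 250uM a-KG, 2mM L-alanine; enzyme 10ng/uL; 30 min RT.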
Hits are given with their value; – = inactive; ? = inconclusive; · = no result shown; ! = not active in a repeat. Unless noted, calls come from the whole dose curve; as a rule, active = well fitted curve in the direction sought with a large enough effect; inconclusive = small, poorly fitted or top-dose-only effect, or another doubt; inactive = no such curve, though single readings can be large; an effect the other way counts as inactive or inconclusive.

SMILES	NIH3T3 tox	HEK cytotox	Luciferase inh	hNpr1 antagonist	GPT2 inhibitor
COc1cccc(Cl)c1-c1nccc2c(=O)cc(N(C)C)oc12	50µM	?	–	–	–
COc1ccc(NC(=O)C2CCc3nnc(CN[S+](C)(=O)[O-])n32)cc1 (configuration not stated)	–	–	·	·	–
O=C(O)c1cccc(C2CCCN(C(=O)c3ccccc3-n3cccn3)C2)c1 (configuration not stated)	–	–	–	–	–
COc1ccc(CCNC(=O)c2nc3cccnc3n(CC(C)C)c2=O)cc1	45µM	?	·	·	–
CN(C)CCNC(=O)c1nc2nc(-c3ccccc3)c(-c3ccncc3)cc2n1C	100µM	?	–	–	–
OCCc1ccc(Nc2cnc3ccc(-c4ccc(F)cc4)nn23)cc1	?	?	–	–	–
CC1CCN(C(=O)c2csc(N3CCN(c4ccc(Cl)cc4)CC3)n2)CC1	?	?	–	?	–
CN(C)c1nccnc1OC1CCN(C(=O)CCCc2ccccc2)C1 (configuration not stated)	–	79.4µM	?	–	–
O=C(NC1CCN(c2cc(-c3ccc(F)cc3)[nH]n2)CC1)c1ccc(OC(F)(F)F)cc1	28µM	20µM	–	–	–
COc1ccc(Cn2c(=O)c(C(=O)NCC(F)(F)F)nc3cccnc32)cc1	–	–	·	·	–
O[C@H]1CC[C@@H](Cc2cc(COc3ccccc3)on2)O[C@@H]1CNCc1cccnc1	–	–	–	–	–
OCc1cccc(-c2cc(-c3ccncc3)c3cncn3c2)c1	13µM	25µM	–	–	–
CN(C)c1ccc(-c2noc([C@@H]3CCCN3Cc3nc4ccccc4n3C)n2)cn1	?	112µM	–	–	–
O=C(c1ccc2nnc(-c3cncc(Cl)c3)n2c1)N1CCOCC1	–	–	·	·	–
CN1C[C@@H](NS(=O)(=O)c2ccccc2)C[C@H]1c1nc(-c2ccccn2)no1	?	–	22µM	–	–
CCc1cc(=O)n(CC(=O)Nc2ccc(OC)cc2)c(-c2ccccc2)n1	?	?	–	–	–
O=c1[nH]c(C2CCN(CC3CCCC3)CC2)nc2ccc(F)cc12	–	–	–	–	–
O=C(Cc1ccccn1)NC1CCN(Cc2ccc(-c3ccsc3)cc2)C1 (configuration not stated)	?	?	·	·	–
Cc1ccc(C2Cn3nnc(C(=O)N4CCC(C(=O)NCc5cccs5)CC4)c3CO2)cc1 (configuration not stated)	–	–	35µM	–	–
CC1(C(=O)NCC2CC2)CCc2cnc(Nc3ccccc3)nc21 (configuration not stated)	?	100µM	–	–	–
CNC(=O)[C@H]1C[C@]2(CCCCN(CCO)C2=O)N(C(=O)c2cccc(OC)c2)[C@H]1c1ccco1	?	–	·	·	·
Cn1ncc2c(C(=O)NCC3CC3)cc(-c3ccc(C(F)(F)F)cc3)nc21	?	31.6µM	·	·	·
COc1ccc(C(=O)N2CCN(C(=O)c3nnn4c3COC(c3ccc(F)cc3)C4)CC2)cc1 (configuration not stated)	?	?	–	–	–
COc1ccccc1-c1cc2c(nc1-c1ccccc1)nc(C(=O)NCCN(C)C)n2C	35µM	?	–	?	–
COc1cc(NC(=O)c2ccc3c(c2)N(C)C2CCCCN2C3=O)cc(OC)c1OC (configuration not stated)	31.6µM	?	–	–	–
SMILES	NIH3T3 tox	HEK cytotox	Luciferase inh	hNpr1 antagonist	GPT2 inhibitor
CCN1c2cc(C(=O)Nc3cccc(OC)c3)ccc2C(=O)N2CCCCC21 (configuration not stated)	?	44.7µM	–	–	–
Fc1ccccc1CN1CCNc2cc(Nc3ccccc3)ncc2C1	50µM	112µM	20µM	–	–
O=C(C1CCCC1)N1CC2(CCNC2)OCc2ccccc21 (configuration not stated)	–	–	·	·	–
O=C1CO[C@H]2CCN(Cc3ccccc3Cl)CC[C@@H]2N1CCc1cccnc1	100µM	?	–	–	–
CC1=C[C@@H](CNS(=O)(=O)c2ccccc2)[C@H](C(C)C)C[C@H]1CC(=O)O	?	–	–	–	–
Cn1c2c(c3ccccc31)CN(C(=O)Nc1ccccc1)CC2	?	–	–	–	–
COc1cccc(CN2C(=O)OC3(CCN(Cc4ccccn4)CC3)C2(C)c2cccnc2)c1 (configuration not stated)	?	–	–	–	–
O=C(Cn1nc2c(cc1=O)CCCC2)N1CCc2c([nH]c3ccccc23)C1	–	–	–	–	–
Cc1cccc(OCC(=O)c2ccc3c(c2)N(C(C)C(=O)N2CCCC2)C(=O)CO3)c1C (configuration not stated)	–	44.7µM	?	–	–
O=C(c1ccc(-c2ncc3cnc(C4=CCOCC4)cn23)cc1)N1CCc2ccccc2C1	?	79µM	–	–	–
Cc1nnc2ccc(N3CCCC(NC(=O)NC(C)C)C3)nn12 (configuration not stated)	–	–	·	·	·
COc1cccc(-c2nccc3c(=O)cc(N(C)C)oc23)c1	71µM	–	–	–	–
COc1ccccc1-c1cc(C(=O)NCCCc2ccccc2)nn2cnnc12	?	?	·	·	–
CN(C)CCOCC1(C)COc2ccc(C(=O)Nc3ccc4[nH]ccc4c3)cc2N1 (configuration not stated)	?	?	50µM	–	–
COc1cccc(-c2cc(C3CCN(S(=O)(=O)c4ccc(F)cc4F)CC3)[nH]n2)c1	?	25µM	–	?	–
CN(C)c1cccc(-c2nccc3c(=O)cc(N(C)C4CCOCC4)oc23)c1	?	–	–	–	–
Cc1cccc(-c2cccc(CN3CCC(NC(=O)C(C)(C)C)CC3)c2)c1	?	44.7µM	·	·	–
N#CC1CCN(C(=O)C2CCN(c3nccc(Nc4ccccc4Cl)n3)CC2)CC1	?	?	·	·	–
Cc1cc(NC(=O)CN2C(=O)NC(c3ccccc3Cl)C3=C2COC3=O)ccc1Br (configuration not stated)	40µM	45µM	?	–	–
COc1ccc(CNC(=O)c2nc3cccnc3n(Cc3ccc(OC)cc3)c2=O)cc1	?	79µM!	·	·	–
C[S+](=O)([O-])NC1=N[C@@]23CO[C@H](c4ccccc4)C[C@@H]2CC(=O)[C@H]3S1	?	–	·	·	·
